Most compounds without a hit are left out; they make up all but 2.5% or so of the library.
CRFR2-BP antag = blocks CRF-induced signaling of the CRF-BP/CRF-R2 complex. HEK293 CRF-R2/CRF-BP, CRF-induced calcium fluorescence. actives 0.59% (n = 350,000). inhibition, % at 11.8 µM. AID 588475;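 active = inhibition of the ligand-induced calcium signal above about 50% at the single tested concentration, limit read from the data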
iPSC survival up = increases survival of single human iPS cells; hiPSC single-cell survival, ATPlite luminescence; 100% = ROCK inhibitor wells, 0% = DMSO; survival enhancement, % at 20 µM; actives 0.044% (n = 360,000); in the data active = survival enhancement above about 18%;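 also: cells exposed to compounds for 16 hours before the ATP read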
H9c2 protect = protects H9c2 cardiomyocytes from peroxide injury; protection from H2O2 cell death, % at 20 µM; actives 0.63% (n = 360,000); H2O2 injury protection, ATPLite, 2 h;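 active = compounds giving at least 50% protection of heart cells from peroxide-induced death in the single-dose screen, raw or plate-pattern-corrected value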
H9c2 TAG inh = triacylglycerol accumulation inhibition; actives 0.66% (n = 230,000); H9c2 cells, Nile Red lipid (TAG) fluorescence; cells loaded with 200 µM oleic acid; inhibition, % at 12.5 µM;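 active = pattern-corrected inhibition of lipid staining of at least 50% with the nuclear-stain viability signal not falling by more than 50%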
CRFR2-BP ag = agonists of human CRF-binding protein/CRF-R2 receptor complex; HEK293 CRF-R2/CRF-BP, calcium dye fluorescence (FLIPR); percent of saturating CRF peptide response; activation, % at 13.2 µM; actives 0.46% (n = 350,000);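 active = activation of at least 50%, plus an integration ratio under a set limit after plate pattern correction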
SKN-1 inh = inhibitors of C. elegans SKN-1; C. elegans VP596 Pgst-4::GFP/RFP ratio, acrylamide-induced, 24 h; inhibition, % at 21.8 µM; actives 0.49% (n = 360,000); AID 624304;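 active = interference check ratio from 0.5 to 1.5 plus GFP to RFP signal ratio inhibition reaching or exceeding a fixed threshold, cut at about 30% in these data, passing the limit was not always enough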
Hits are given with their value; i = inactive; nt = no result shown.

SMILES	CRFR2-BP antag	iPSC survival up	H9c2 protect	H9c2 TAG inh	CRFR2-BP ag	SKN-1 inh
O=c1[nH]c2ccccc2c2ccc(Cl)cc12	i	i	i	i	i	i
CCCC(=O)N(CCN1CCOCC1)c1nc2c(OCC)cccc2s1	i	i	i	nt	i	39.8
CCCCN(C(=O)C1=NN(c2ccccc2)C(=O)CC1)c1c(N)n(CC(C)C)c(=O)[nH]c1=O	i	i	i	i	i	i
COc1ccc(NC(=O)c2cc(C3CCCCN3C(=O)c3cccs3)on2)c(C)c1 (stereo not drawn)	nt	i	i	i	nt	i
COc1ccc(-c2csc(C(C#N)=C(O)CSc3nccn3C)n2)cc1OC	i	i	57	i	i	i
C=CCc1cccc2cc(C(=O)Nc3ccc(F)cc3)c(=O)oc12	i	i	i	nt	i	i
COC(=O)C1=C(NC(=O)c2ccccc2C)CCS1	i	i	i	i	i	i
O=C(CCn1c2c(c3ccccc31)CCCC2)NNC(=O)c1ccccc1C(=O)O	i	i	i	i	55	i
COC(=O)c1ccsc1NC(=O)CN1CCN(Cc2ccc3c(c2)OCO3)CC1	i	i	i	nt	i	i
COc1ccccc1/C=C\C(=O)NCC(=O)N/N=C/c1ccc(O)cc1O	i	i	52.5	i	i	i
CCOc1ccc(C(=O)OCC(=O)Nc2cccnc2Cl)cc1OCC	103.4	i	i	i	i	i
Cc1ccc2cc(C3CC(c4ccco4)=NN3S(C)(=O)=O)c(Cl)nc2c1 (stereo not drawn)	i	i	i	i	i	i
Cc1ccc(S(=O)(=O)N(CC(=O)N=Nc2c(O)[nH]c3ccccc23)c2ccc(C)c(C)c2)cc1	67	i	i	nt	i	i
C#CCNC(=O)C1=C[C@@H](c2cn(C(C)=O)c3ccccc23)C[C@@H](OCCCCO)O1	i	i	i	i	i	45
CCOc1ccc(-n2c(SCc3ccc(C#N)cc3)nnc2-c2cccnc2)cc1	i	i	i	i	i	i
Cc1ccc(NC(=S)NCC23C=CC(O2)C2C(=O)N(c4ccc(C)cc4)C(=O)C23)cc1 (stereo not drawn)	i	i	i	nt	i	i
O=C(C(=O)N1CCC(Cc2ccccc2)CC1)c1cccs1	nt	nt	nt	nt	nt	i
Cc1nc(SCc2ccccc2)c2ccsc2n1	i	i	i	i	i	i
Cc1cccc(C(=O)NC(=S)NNC(=O)c2ccccc2Cl)c1	i	i	i	i	152	i
CCOC(=O)c1cc(=O)cc(C(=O)OCC)o1	50	i	i	i	i	i
Cc1noc(/C=C/c2ccc(-c3ccccc3Cl)o2)c1[N+](=O)[O-]	i	i	i	i	205	i
CCN(CC(=O)Nc1ccc(OC)cc1)C(=O)c1cc(S(=O)(=O)N2CCOCC2)ccc1N1CCCC1	70	i	i	i	i	i
CCCCCC/C(=N/O)c1ccccn1	59	i	i	i	i	i
CCN(CC)CC(=O)Nc1cccc2c1C(=O)c1ccccc1C2=O	i	i	i	nt	i	i
Cc1nc(CN2C(=O)C3(CCC3)ON=C2c2cccc(Cl)c2)cs1	nt	i	i	i	nt	i
SMILES	CRFR2-BP antag	iPSC survival up	H9c2 protect	H9c2 TAG inh	CRFR2-BP ag	SKN-1 inh
Nc1nnnn1/N=C/c1cc(Cl)ccc1O	i	i	i	nt	i	i
O=C(Nc1ccc(Oc2ccccc2)cc1)c1ccc2sc([C@H]3C[C@H](O)[C@@H](CO)O3)nc2c1	nt	i	i	i	nt	i
CC(C)n1nc(C(=O)OCC(=O)c2c[nH]c3ccccc23)c2ccccc2c1=O	i	i	62	nt	i	i
CCOC(=O)C1=C(CSc2nc(CC)c(C)cc2C#N)OC(N)=C(C#N)C1c1ccccc1 (stereo not drawn)	i	i	i	i	i	i
CCOc1ccc(NS(=O)(=O)c2ccc(NC(=O)[C@@H]3CCCC[C@@H]3C(=O)O)cc2)cc1	i	i	i	nt	189.5	i
O=C(Nc1ccc(Cl)cc1)C1=Cc2cc(Cl)ccc2OC1	i	i	i	nt	i	i
CN1/C(=C\C(=O)CSc2ncn[nH]2)C(C)(C)c2ccccc21	i	i	i	nt	i	i
O=C(NN1C(=O)CSC1=S)c1cccnc1	77	i	i	i	i	i
